# OvCa metastasis: inhibitors of ovarian cancer cell adhesion and invasion in omental model; SKOV3ip1-GFP adhesion/invasion on 3D omental model, fluorescence; Potency, µM (doses to about 45.8 µM), inactives show at the highest dose activity change, negative = inhibition, usual class: inhibitors; 46,000 tested, 0.1% active;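 note: potency is the fitted concentration of half-maximal effect; plate controls were DMSO wells for no effect and tomatine positive control wells for full effect; nearly all actives have a fitted effect of over 65% in size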
#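 qHTS, 4-pt dose (0.36-46 umol/L); SKOV3ip1-GFP, 1,200 cells/well, no FBS; primary omental fibroblast/mesothelial co-culture 48 h pre-grown; 2 h RT + 16 h 37 C; PBS wash, 4% PFA; GFP count 488/509 nm.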
# DRV1 agonist: GPR32 (DRV1) agonism, beta-arrestin recruitment | O75388 | CHO-K1 GPR32 beta-arrestin PathHunter luminescence, 90 min; zero percent set by DMSO-only wells | activation, % at 76.9 µM | 48,000 tested, 2.5% active | AID 1346428;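 active = activation of at least 60% and not above a set upper limit, about 1 call in 100 departs from these limits; inconclusive = activation of 40% to 60%, or above that upper limit; inactive = activation under 40%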; note: 0% is about no effect
#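 Agonism was scored by beta-Gal fragment complementation (chemiluminescent read, 1 h detection at ambient temperature) reporting beta-arrestin binding to GPR32 in engineered CHO-K1 cells. Compound treatment lasted 90 min at 37 C, normalized to a DMSO basal control.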
# GALC G270D act: raises human GALC G270D mutant activity in cells | 145M-Twi-hGALC-G270D cells (Twitcher mouse brain line with human GALC G270D), HMU-beta-Gal fluorescence, 48 h | 45,000 tested, 0.1% active | Potency, µM (titrated, usually from 57.5 µM), most hits filed as activators; note: potency is the fitted concentration of half-maximal effect; 0% is about no effect; nearly all actives have a fitted effect of over 65% in size
# Target sequence (P54803 whole entry G286D): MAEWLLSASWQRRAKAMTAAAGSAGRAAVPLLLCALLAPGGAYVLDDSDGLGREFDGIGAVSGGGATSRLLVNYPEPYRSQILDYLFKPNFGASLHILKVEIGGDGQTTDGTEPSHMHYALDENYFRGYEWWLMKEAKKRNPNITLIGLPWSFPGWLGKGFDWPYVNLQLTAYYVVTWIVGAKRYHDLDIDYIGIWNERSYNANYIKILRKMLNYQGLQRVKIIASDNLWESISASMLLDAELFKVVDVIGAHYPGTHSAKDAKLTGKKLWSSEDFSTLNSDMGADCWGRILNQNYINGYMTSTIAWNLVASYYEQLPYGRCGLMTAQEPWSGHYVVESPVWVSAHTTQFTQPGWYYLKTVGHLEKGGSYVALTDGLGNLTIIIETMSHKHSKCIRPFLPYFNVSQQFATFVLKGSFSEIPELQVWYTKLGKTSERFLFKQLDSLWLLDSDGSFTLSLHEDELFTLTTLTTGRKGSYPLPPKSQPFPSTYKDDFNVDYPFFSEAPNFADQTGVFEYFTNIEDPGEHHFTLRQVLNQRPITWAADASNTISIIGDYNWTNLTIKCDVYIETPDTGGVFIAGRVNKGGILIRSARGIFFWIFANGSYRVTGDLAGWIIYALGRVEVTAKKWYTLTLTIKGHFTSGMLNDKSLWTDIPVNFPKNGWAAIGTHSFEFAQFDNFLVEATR
#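 Brain-derived Twitcher mouse 145M-Twi cells stably expressing human GALC-G270D or wild-type GALC, treated live, then residual GALC activity read by fluorescence of HMU-b-Gal substrate (0.1 mM final) in citrate-phosphate buffer pH 5.2 with sodium taurocholate. Signal increase indicates enhancement.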
# p53null 32C tox: selectivity test: cytotoxicity in p53 null cells, permissive temperature | AID 903 | Potency, µM (titrated, usually from 46.1 µM), for the others: at the top dose activity change, negative = cytotoxicity, usual class: cytotoxic | 55,000 tested, 0.62% active | H1299-neo p53 null cells, ATP luminescence, 24 h, 32C;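 note: potency is the fitted concentration of half-maximal effect; 0% = DMSO only and -100% = full killing by 100 µM tamoxifen; nearly all actives have a fitted effect of over 55% in size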
#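 H1299-neo, 600 cells/well; overnight 37C; cpd up to 46 uM, 24 h at 32C; ATPlite luminescence after 20 min RT; normalized to DMSO (0%) and tamoxifen 100 uM (100% kill); Hill-fit AC50.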
# NTMT1 inhibitor: blocks human N-terminal methyltransferase 1 activity | Q9BV86 | NTMT1 MTase-Glo SAH luminescence, purified enzyme | Potency, µM (highest dose often 114 µM), for inactives: at the top dose activity change, negative = inhibition, usual class: inhibitors | 59,000 tested, 2.5% active;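 note: potency is the fitted concentration of half-maximal effect; plate controls were DMSO vehicle for no effect and no enzyme for full effect; nearly all actives have a fitted effect of over 65% in size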
# p53null 39C tox: kills p53 null cells at the nonpermissive temperature; AID 904; Potency, µM (series often up to 46.1 µM), inactives show at the highest dose activity, negative = cell killing, usual class: cytotoxic; 55,000 tested, 0.97% active; H1299 p53-null (neo) cells, 39C, ATPlite viability, 24 h;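 note: potency is the fitted concentration of half-maximal effect; 0% = DMSO only and -100% = full killing by 100 µM tamoxifen; nearly all actives have a fitted effect of over 50% in size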
#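 Luminescent ATP signal reported cell survival after H1299 lines (neo, p53 null; or p53 A138V) received up to 46 uM compound and 24 hr incubation at 39C.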
# * hit, by the source's call; i = inactive; ? = inconclusive; / = no result given; ! = not active in a repeat; [ ] = dose if it differs, or a comment. The list is not random: actives were taken first. Their share in the collection is about 4%. Unless noted, calls come from the whole dose curve; as a rule, active = well fitted curve in the direction sought with a large enough effect; inconclusive = small, poorly fitted or top-dose-only effect, or another doubt; inactive = no such curve, though single readings can be large; an effect the other way counts as inactive or inconclusive.
SMILES,OvCa metastasis,DRV1 agonist,GALC G270D act,p53null 32C tox,NTMT1 inhibitor,p53null 39C tox
Cc1cc(-n2ccnc(NCCc3ccc(S(N)(=O)=O)cc3)c2=O)ccc1Br,-0.8%,119.9*,i,-14.0%,-8.7%,2.7%
COc1ccc2c(C)c(CCC(=O)NCCc3ccccc3)c(=O)oc2c1,-8.8%,49.5,/,-3.7%,/,-2.8%
CC(C)(C)c1ccc(OCCSc2nc(-c3cccs3)nc3cc(=O)[nH]n23)cc1,-6.1%,67.9*,/,-2.9%,/,-18.0%
O=C(NC1CCCC1)c1cc(Nc2cccc(C(F)(F)F)c2)nc2ccccc12,-6.4%,96.3*,i,-8.6%,6.5%,19.3%
CC(C)NCC(O)c1ccc(O)c(O)c1 (stereo unspecified),-16.1%,-1.4,i,/,?,/
CC(C)(C)OC(=O)N1CCN(c2ccc(NCc3cnc(-c4ccc(C#N)cc4)o3)cc2)CC1,/,/,/,/,-16.0%,/
COc1cc(NC(=O)c2cc(-c3ccc(Cl)c(Cl)c3)on2)cc(OC)c1OC,?,19.5,/,?,/,25.1µM*
C=Cc1ccc(Cn2c(C(=O)O)c(CNCc3cccs3)c3ccc(C)cc32)cc1,4.5%,96.3*,i,23.2%,6.0%,-10.8%
CCc1ccc(NC(=O)C2CCN(c3ccc(Sc4ccc(C)cc4)nn3)CC2)cc1,-2.5%,19.5,i,8.8%,-7.1%,-15.3%
O=C(COc1ccccc1F)NC1CC(=O)N(c2ccc3c(c2)OCCO3)C1 (stereo unspecified),11.4%,2.4,i,0.4%,89.1µM*,2.8%
Cc1ccccc1-c1nc2scc(CCNS(=O)(=O)c3ccccc3)n2n1,-2.3%,75.3*,i,-2.7%,-2.3%,-16.9%
c1ccc2c(c1)CCc1ccccc1N2,/,118.8*,i,/,?,/
CCC(=O)Nc1ccc2nc(SCc3ccc(C)cc3)sc2c1,i,86.3*,i,-3.1%,7.0%,3.8%
CC(C)N(CCC(=O)c1ccc2ccccc2c1)Cc1ccccc1,/,-9.1,/,/,50.1µM*,/
CCCCC[C@H](O)C=C[C@H]1[C@H](O)CC(=O)[C@H]1CCCCCCC(=O)O,-0.9%,/,/,/,-16.1%[57.5 µM],/
CN1CCc2c(sc3c2C(=O)NC(c2ccc(OC(=O)c4ccc(C(C)(C)C)cc4)cc2)N3)C1 (stereo unspecified),-17.5%,64.5*,i,-8.4%,-6.0%,-12.7%
CC(C)=C[C@@H]1[C@H](CO[C@@H]2O[C@H](CO)[C@@H](O)[C@H](O)[C@H]2O)C1(C)C,/,/,/,/,14.8%[29.8 µM],/
CCCCCn1c(=O)[nH]c2cc(C(=O)N3CCN(c4ccccc4)CC3)ccc2c1=O,i,26.5,i,-1.8%,?,-13.1%
CCn1c(=O)cc(OCC(=O)Nc2ccccc2Cl)c2ccccc21,2.0%,-16.7,?,7.9%,2.2%,5.1%
CCc1c(C)c2ccc(O)c(CN3CCN(c4ccc(OC)cc4)CC3)c2oc1=O,-9.6%,-7.9,/,?,/,10µM*
CCS(=O)(=O)NCCc1csc2nc(-c3ccc(C)cc3)nn12,i,1.3,i,-2.3%,-2.9%,0.9%
Cc1c(C)n(Cc2ccc(-c3ccccc3C(=O)O)cc2)c2ccc(C(=O)N[C@@H](C)c3ccc([N+](=O)[O-])cc3)cc12,2.6%,/,/,/,31.6µM*!,/
O=C(Cn1c(=O)nc(-c2ccccc2)c2cc(Cl)ccc21)NCCc1ccccc1,10.9%,-9.5,i,-1.8%,11.3%,-7.0%
COc1cc(O)ccc1-c1nc2ccc(Br)cn2c1Nc1ccccc1C,?,-9.4,i,?,-2.0%,20µM*
O=[N+]([O-])c1cccc(CNc2ccc(S(=O)(=O)Nc3nccs3)cc2)c1O,/,/,/,/,24.2%,/
SMILES,OvCa metastasis,DRV1 agonist,GALC G270D act,p53null 32C tox,NTMT1 inhibitor,p53null 39C tox
Cc1cccc(-n2ncc3c(N4CCCC(C)C4)ncnc32)c1 (stereo unspecified),i,42.5,i,3.16µM*,?,2µM*
Cc1[nH]nc2ccc(-c3cncc(OC[C@@H](N)Cc4ccccc4)c3)cc12,15.3%,/,/,/,25.1µM*!,/
CCc1ccc2[nH]cc(S(=O)(=O)c3ccc(C(C)C)cc3)c(=O)c2c1,-3.4%,65.4*,i,?,10.4%,10.7%
Cc1cccc2sc(N(Cc3cccnc3)C(=O)CCS(=O)(=O)c3ccccc3)nc12,-19.8%,-23.4,i,?,-0.5%,12.6µM*
Cc1cc(-c2nnc3n2CCCCC3)c(C)n1-c1cccc2ccccc12,/,/,/,/,8.5%,/
Cc1nnc(-c2ccccc2)n1CCCn1ccnc1,/,/,/,/,10.0%,/
O=c1cc(-c2ccccc2)n2c(SCc3ccc(Cl)cc3)nnc2[nH]1,?,11.8,i,-7.7%,-2.5%,10.1%
Cc1ccc2scc(N3CCCCC3C)c(=O)c2c1 (stereo unspecified),3.5%,-13.9,i,12.6µM*,-7.3%,15.8µM*
O=C(CC1(O)C(=O)N(CCc2ccccc2)c2ccc(Br)cc21)c1ccccc1 (stereo unspecified),-1.2%,60.3*,i,31.4%,3.6%,?
Brc1sc2c(c1-c1nc3ccccc3s1)CCNC2,/,/,/,/,-17.5%,/
O=C1NC(=O)/C(=C/c2ccc(-c3ccc(F)cc3O)o2)S1,/,62.4*,/,/,35.5µM*,/
O=c1cc2nc(-c3cccs3)nc(SCCOc3ccc(Cl)cc3)n2[nH]1,7.8%,-0.8,i,-8.3%,?,-12.6%
Cc1ccc(-n2c(C)cc(/C=C(\C#N)C(=O)Nc3ccc(C)c(C)c3)c2C)cc1,i,11.8,i,5.2%[9.22 µM],4.0%,-11.2%
COC(=O)C1=CO[C@@H](O[C@@H]2O[C@H](CO[C@@H]3O[C@H](CO)[C@@H](O)[C@H](O)[C@H]3O)[C@@H](O)[C@H](O)[C@H]2O)[C@@H]2C(CO)=CC[C@H]12,/,/,/,/,-4.0%[29.8 µM],/
CCOC(=O)c1ccc(NC(=O)c2cc3cc(C)ccc3n2C)cc1,2.0%,72.4*,i,-15.6%,-0.2%,-2.6%
CC1(C)CC[C@]2(C(=O)O)[C@H](O)C[C@]3(C)C(=CCC4[C@@]5(C)CC[C@H](O[C@@H]6O[C@H](CO[C@@H]7OC[C@H](O)[C@H](O)[C@H]7O[C@@H]7OC[C@@H](O)[C@H](O)[C@H]7O)[C@@H](O)[C@H](O)[C@H]6O[C@@H]6O[C@H](CO)[C@@H](O)[C@H](O)[C@H]6O)C(C)(C)C5CC[C@]43C)[C@@H]2C1 (stereo partly specified),/,/,/,/,11.8%[12.6 µM],/
O=C(Cn1c(=O)oc2cc(S(=O)(=O)N3CCCC3)ccc21)NCc1ccc(Cl)cc1,i,?,i,-8.0%,?,2.5%
O=C(N/N=C\c1cc(Cl)ccc1O)c1ccc(S(=O)(=O)N2CCCCC2)cc1,/,/,/,7.08µM*,/,/
C/C=C(\C)C(=O)OC[C@H]1O[C@H](O[C@H]2O[C@H](CO)[C@@H](OC(=O)/C(C)=C/C)[C@H](O)[C@H]2O[C@@H]2O[C@H](CO)[C@@H](O)[C@H](O)[C@H]2O)[C@H](O[C@@H]2O[C@H](CO)[C@@H](O)[C@H](O)[C@H]2O)[C@@H](O)[C@@H]1O,/,/,/,/,11.7%[12.6 µM],/

# Screening results (PubChem BioAssay)
